Consider four molecules from PubChem BioAssay (EPA / NIEHS).

Usually AC50 stands for the midpoint of the concentration-response curve, whichever way the signal moves.

Molecules are shown by their SMILES. Calls of active or inactive are those of the source. How the source made its calls: active means hit-call score of the fitted dose curve at least 0.9, where 1 is the maximum; inactive means score below 0.9.

Read-out in experiment [1]: Interleukin-1 alpha (IL1a), IL1A (gene 3552)
The experiment is described as follows: BSK_KF3CT_IL1a: BioMAP Diversity Plus: KF3CT Assay for Interleukin-1 alpha (IL1a) Biomarker Activity (AID 2283070). Conditions: primary human keratinocytes with fibroblasts; actives raise or lower the signal. In outline: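 Human keratinocyte plus foreskin fibroblast primary co-culture, sampled 24 h after chemical dosing. IL-1a measured by ELISA; responses fitted bidirectionally against DMSO baseline (negative control), so gain or loss of signal both count.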

Read-out in experiment [2]: TIMP metallopeptidase inhibitor 2 (TIMP2), TIMP2 (gene 7077)
The experiment is described as follows: BSK_KF3CT_TIMP2: BioMAP Diversity Plus: KF3CT Assay for TIMP metallopeptidase inhibitor 2 (TIMP2) Biomarker Activity (AID 2283071). To be noted: primary human keratinocytes with fibroblasts; actives raise or lower the signal. In outline:
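Cells: human keratinocytes co-cultured with foreskin fibroblasts. Treat with chemical, 24 h. Measure TIMP-2 by ELISA; fit curves bidirectionally vs DMSO baseline.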

Read-out in experiment [3]: C-C motif chemokine 2 (Homo sapiens) (UniProt P13500)
The experiment is described as follows: BSK_KF3CT_MCP1: BioMAP Diversity Plus: KF3CT Assay for Monocyte Chemoattractant Protein 1 (MCP1/CCL2) Biomarker Activity (AID 2283073). Conditions: primary human keratinocytes with fibroblasts; actives raise or lower the signal. The method in brief: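 ELISA read-out of MCP-1, 24 h post-dose, in primary human skin keratinocytes co-cultured with fibroblasts. Parallel SRB staining monitors cytotoxicity; changes fitted both directions relative to DMSO.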

Read-out in experiment [4]: Matrix Metallopeptidase 9 (MMP9), MMP9 (gene 4318)
The experiment is described as follows: BSK_KF3CT_MMP9: BioMAP Diversity Plus: KF3CT Assay for Matrix Metallopeptidase 9 (MMP9) Biomarker Activity (AID 2283074).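 On AC50: MMP9 protein level quantified by ELISA in the co-culture.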 Conditions: primary human keratinocytes with fibroblasts; actives raise or lower the signal. In outline: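 Keratinocyte plus foreskin fibroblast human primary skin co-culture was dosed with chemical and MMP-9 was quantified by ELISA 24 h later. Bidirectional curve fitting used DMSO as negative control and activity baseline.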

Read-out in experiment [5]: urokinase plasminogen activator (uPA), PLAU (gene 5328)
The experiment is described as follows: BSK_KF3CT_uPA: BioMAP Diversity Plus: KF3CT Assay for urokinase plasminogen activator (uPA) Biomarker Activity (AID 2283075). To be noted: primary human keratinocytes with fibroblasts; actives raise or lower the signal. The method in brief:
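Human keratinocyte plus foreskin fibroblast primary co-culture exposed to chemical for 24 h. uPA levels were quantified by ELISA, and activity was fitted bidirectionally against a DMSO negative-control baseline.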

Read-out in experiment [6]: CD40, CD40 (gene 958)
The experiment is described as follows: BSK_LPS_CD40: BioMAP Diversity Plus: LPS Assay for CD40 Biomarker Activity (AID 2283076). To be noted: primary human HUVEC with PBMC; actives raise or lower the signal. In outline: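 In the LPS system of human endothelial cells with peripheral blood mononuclear cells, CD40 levels were read by ELISA 24 h post-treatment. Signal changes in either direction were fitted against the DMSO baseline, with parallel SRB protein staining.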

Read-out in experiment [7]: Interleukin-8 (IL8), CXCL8 (gene 3576)
Briefly: BSK_LPS_IL8: BioMAP Diversity Plus: LPS Assay for Interleukin-8 (IL8) Biomarker Activity (AID 2283078). Conditions: primary human HUVEC with PBMC; actives raise or lower the signal. In outline:
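ELISA read-out of IL-8 after 24 h chemical treatment of LPS-activated endothelial/PBMC human primary co-cultures. Changes either up or down relative to DMSO; overt cytotoxicity checked by sulforhodamine B staining in parallel wells.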

Experiment [8] in a line: BSK_LPS_SRB: Viability Assessment in the BioMAP Diversity Plus: LPS Assay (AID 2283079).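 Further: total protein by sulforhodamine B absorbance as a cytotoxicity measure; measured one day after compound addition.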 To be noted: primary human HUVEC with PBMC. The method in brief: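 SRB viability endpoint: cells fixed with 10% TCA, stained with 0.1% SRB, read at 560 nm, 24 h post-dose. HUVEC/PBMC co-culture; signal change in either direction scored relative to DMSO.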
Read-out in experiment [9]: Interleukin-1 alpha (IL1a), IL1A (gene 3552)
The experiment is described as follows: BSK_LPS_IL1a: BioMAP Diversity Plus: LPS Assay for Interleukin-1 alpha (IL1a) Biomarker Activity (AID 2283080). Conditions: primary human HUVEC with PBMC; actives raise or lower the signal. The method in brief: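 Readout is IL-1a level by ELISA, 24 h post-dose, fitted as gain or loss relative to DMSO. System: LPS-activated human primary co-culture of vascular endothelium and peripheral blood mononuclear cells, with parallel SRB total-protein cytotoxicity.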

A short description of experiment [10]: BSK_LPS_PGE2: BioMAP Diversity Plus: LPS Assay for Prostaglandin E2 (PGE2) Biomarker Activity (AID 2283082).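 On AC50: secreted prostaglandin E2 measured by ELISA in LPS-stimulated co-culture.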 Conditions: primary human HUVEC with PBMC; actives raise or lower the signal. In outline: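 LPS-activated HUVEC/PBMC co-culture; cmpd dosed, 24 h; PGE2 by ELISA; bidirectional fit vs DMSO; SRB (0.1%, TCA-fixed, 560 nm) in parallel plates for overt cytotox.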

Read-out in experiment [11]: Macrophage colony-stimulating factor (MCSF), CSF1 (gene 1435)
Briefly: BSK_LPS_MCSF: BioMAP Diversity Plus: LPS Assay for Macrophage colony-stimulating factor (MCSF) Biomarker Activity (AID 2283083). To be noted: primary human HUVEC with PBMC; actives raise or lower the signal. The method in brief: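 Bidirectional fitting against DMSO was applied to M-CSF levels read by ELISA at 24 h post-dose. The system pairs human umbilical vein endothelium with peripheral blood mononuclear cells; parallel SRB staining tracked cytotoxicity.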

Read-out in experiment [12]: Tissue Factor, F3 (gene 2152)
Briefly: BSK_LPS_TissueFactor: BioMAP Diversity Plus: LPS Assay for Tissue Factor Biomarker Activity (AID 2283084). To be noted: primary human HUVEC with PBMC; actives raise or lower the signal. The method in brief:
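Compound was added to an endothelial cell/PBMC co-culture, and after 24 h tissue factor (CD142) was read by ELISA. Gain or loss of signal was fitted against a DMSO baseline, and parallel SRB staining (560 nm) tracked overt cytotoxicity.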

Read-out in experiment [13]: Tumor necrosis factor (Homo sapiens) (UniProt P01375)
The experiment is described as follows: BSK_LPS_TNFa: BioMAP Diversity Plus: LPS Assay for Tumour Necrosis Factor alpha (TNFa) Biomarker Activity (AID 2283085). Conditions: primary human HUVEC with PBMC; actives raise or lower the signal. The method in brief: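 Read-out is ELISA of TNFa in primary human endothelial cell–PBMC co-cultures at 24 h after compound. Activity in either direction was fitted against DMSO.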

Read-out in experiment [14]: Vascular cell adhesion molecule 1 (VCAM1), VCAM1 (gene 7412)
The experiment is described as follows: BSK_LPS_VCAM1: BioMAP Diversity Plus: LPS Assay for Vascular cell adhesion molecule 1 (VCAM1) Biomarker Activity (AID 2283086). Conditions: primary human HUVEC with PBMC; actives raise or lower the signal. In outline: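 HUVEC + PBMC co-culture, LPS system; compound 24 h; VCAM-1 by ELISA; bidirectional fit vs DMSO control; parallel SRB (0.1%, TCA-fixed, 560 nm) for cytotoxicity.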

Read-out in a further experiment: CD38, CD38 (gene 952)
The experiment is described as follows: BSK_SAg_CD38: BioMAP Diversity Plus: SAg Assay for CD38 Biomarker Activity (AID 2283087). Conditions: primary human HUVEC with PBMC; actives raise or lower the signal. The method in brief: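 Human HUVEC plus PBMC co-culture stimulated with superantigen; CD38 measured by ELISA 24 h after chemical dosing. Fluorescence read-out, bidirectional fit against DMSO; cytotoxicity tracked in parallel by SRB and Alamar Blue.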

Read-out in experiment [15]: CD40, CD40 (gene 958)
The experiment is described as follows: BSK_SAg_CD40: BioMAP Diversity Plus: SAg Assay for CD40 Biomarker Activity (AID 2283088). To be noted: primary human HUVEC with PBMC; actives raise or lower the signal. The method in brief:
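CD40 is measured by fluorescence ELISA in an endothelial/PBMC primary human co-culture at 24 h post-dose. Fitting is bidirectional, DMSO baseline. Parallel SRB staining (560 nm) flags cytotoxicity.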

Read-out in another experiment: CD69, CD69 (gene 969)
Briefly: BSK_SAg_CD69: BioMAP Diversity Plus: SAg Assay for CD69 Biomarker Activity (AID 2283089).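 On AC50: cell surface CD69 protein quantified by ELISA with fluorescence detection.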 Conditions: primary human HUVEC with PBMC; actives raise or lower the signal. The method in brief:
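ELISA, fluorescence read-out: CD69 on human umbilical vein endothelial cell + PBMC co-culture, 24 h post-dosing. Gain or loss of signal fitted bidirectionally against DMSO baseline.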

Read-out in experiment [16]: Monocyte Chemoattractant Protein-1 (MCP1), CCL2 (gene 6347)
The experiment is described as follows: BSK_LPS_MCP1: BioMAP Diversity Plus: LPS Assay for Monocyte Chemoattractant Protein-1 (MCP1) Biomarker Activity (AID 2283081).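 Further: secreted MCP-1 protein quantified by ELISA in culture supernatant.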 Conditions: primary human HUVEC with PBMC; actives raise or lower the signal. In outline: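 Secreted MCP-1 read by ELISA at 24 h post-dosing in an LPS-activated co-culture of endothelial cells with peripheral blood mononuclear cells. Fits run in both directions, DMSO as baseline; parallel SRB staining tracks overt cytotoxicity.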

Read-out in experiment [17]: Transforming growth factor beta 1 (TGFb1), TGFB1 (gene 7040)
The experiment is described as follows: BSK_KF3CT_TGFb1: BioMAP Diversity Plus: KF3CT Assay for Transforming growth factor beta 1 (TGFb1) Biomarker Activity (AID 2283072). To be noted: primary human keratinocytes with fibroblasts; actives raise or lower the signal. The method in brief:
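Primary human skin cells (keratinocytes, foreskin fibroblasts) were co-cultured, exposed to test chemical and sampled at 24 h. TGF-b1 levels were measured by ELISA and fitted bidirectionally relative to DMSO.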

Read-out in experiment [18]: E-selectin (Homo sapiens) (UniProt P16581)
The experiment is described as follows: BSK_LPS_Eselectin: BioMAP Diversity Plus: LPS Assay for Eselectin Biomarker Activity (AID 2283077). To be noted: primary human HUVEC with PBMC; actives raise or lower the signal. In outline:
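E-selectin ELISA on LPS-stimulated endothelial cell/PBMC co-cultures, read 24 h post-treatment; gains and losses fitted against DMSO. Parallel SRB staining (0.1% SRB after 10% TCA fixation, 560 nm) flags overt cytotoxicity.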

Chain of Tumor necrosis factor (Homo sapiens) (P01375 whole entry, looked up): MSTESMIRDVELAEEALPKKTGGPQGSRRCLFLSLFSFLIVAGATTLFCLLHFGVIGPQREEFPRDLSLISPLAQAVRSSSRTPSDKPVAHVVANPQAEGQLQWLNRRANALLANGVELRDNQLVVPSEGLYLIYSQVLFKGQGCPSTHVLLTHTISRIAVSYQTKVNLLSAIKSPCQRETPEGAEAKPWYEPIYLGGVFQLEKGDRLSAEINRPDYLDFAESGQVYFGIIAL
Chain of E-selectin (Homo sapiens) (P16581 whole entry, looked up): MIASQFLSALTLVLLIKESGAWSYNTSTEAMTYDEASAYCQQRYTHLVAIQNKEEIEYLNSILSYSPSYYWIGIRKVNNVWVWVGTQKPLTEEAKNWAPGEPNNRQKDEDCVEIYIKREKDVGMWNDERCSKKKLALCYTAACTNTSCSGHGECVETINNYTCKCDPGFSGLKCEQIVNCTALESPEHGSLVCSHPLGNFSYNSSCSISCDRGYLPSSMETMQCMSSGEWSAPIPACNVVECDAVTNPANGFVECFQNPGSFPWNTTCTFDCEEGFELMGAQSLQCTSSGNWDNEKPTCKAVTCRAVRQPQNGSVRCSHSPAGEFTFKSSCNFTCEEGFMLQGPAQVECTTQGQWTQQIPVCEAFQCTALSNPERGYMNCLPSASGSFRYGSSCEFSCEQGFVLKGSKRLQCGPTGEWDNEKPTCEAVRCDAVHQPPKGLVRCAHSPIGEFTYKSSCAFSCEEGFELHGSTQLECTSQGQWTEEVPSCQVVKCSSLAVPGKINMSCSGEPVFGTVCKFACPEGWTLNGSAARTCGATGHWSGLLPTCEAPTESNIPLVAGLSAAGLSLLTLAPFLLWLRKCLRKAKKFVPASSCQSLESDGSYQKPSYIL

As for `C=CC(=O)OCC(C)OCC(C)OCC(C)OC(=O)C=C` (stereo not drawn), the AC50 in experiment [1] is 20 µM (active); in experiment [3], 10.4 µM (active); in [4], 14.7 µM (active); in experiment [5], 20 µM (active); with CD40, CD40 (gene 958) [6], 6.73 µM (active); in [7], 11.9 µM (active). The AC50 in experiment [8] was 22.9 µM (active); in [9], 9.53 µM (active); in experiment [10] it was 5.46 µM (active); in [11] it was 10 µM (active); in experiment [12], 10.6 µM (active); in experiment [14], 8.45 µM (active). Also, the AC50 with CD38, CD38 (gene 952) is 7.74 µM (active); with CD40, CD40 (gene 958) [15] it was 8.77 µM (active); in the experiment with CD69, CD69 (gene 969), 7.77 µM (active). The outcome in experiment [2] and in experiment [13] was inactive.

For the molecule `Oc1c(Cl)cc(Cl)c(Cl)c1Cl`, the result in experiment [1], in experiment [5], in [7], in [10] and in experiment [13] was inactive. Moreover, the half-maximal activity concentration (AC50) in [2] was 11.4 µM (active); in [3], 20 µM (active); in experiment [4], 20 µM (active); in the experiment with CD40, CD40 (gene 958) [6], 20 µM (active); in experiment [8], 20 µM (active); in [16], 31.5 µM (active). In addition, the AC50 is 26 µM (active) in [11]; 20 µM (active) in [12]; 20 µM (active) in experiment [14]; 20 µM (active) with CD38, CD38 (gene 952); 20 µM (active) in the experiment with CD40, CD40 (gene 958) [15]; 27.8 µM (active) with CD69, CD69 (gene 969).

As for `Oc1ccc(/C=C/c2cc(O)cc(O)c2)cc1`, the AC50 was 3.97 µM (active) in experiment [1]; 8.83 µM (active) in experiment [2]; 20 µM (active) in experiment [3]; 16 µM (active) in [4]; 20 µM (active) in [8]; 2.5 µM (active) in experiment [10]. In addition, the outcome in experiment [17] was “inactive”; in experiment [5] it was “inactive”; with CD40, CD40 (gene 958) [6], “inactive”; in experiment [18], “inactive”; in [7], “inactive”; in experiment [11], “inactive”. Also, the outcome is “inactive” in experiment [12]; “inactive” in experiment [13]; “inactive” in experiment [14]; “inactive” with CD38, CD38 (gene 952); “inactive” in the experiment with CD40, CD40 (gene 958) [15]; “inactive” in the experiment with CD69, CD69 (gene 969).

Regarding `CCCCC1C(=O)N(c2ccccc2)N(c2ccccc2)C1=O`, the outcome was “inactive” in [1]; “inactive” in experiment [2]; “inactive” in experiment [3]; “inactive” in [4]; “inactive” in experiment [5]; “inactive” with CD40, CD40 (gene 958) [6]. In addition, the result in experiment [7], in [8], in experiment [10], in [11], in [12] and in [13] was inactive. Also, the outcome in experiment [14] was “inactive”; with CD38, CD38 (gene 952), “inactive”; with CD40, CD40 (gene 958) [15], “inactive”; in the experiment with CD69, CD69 (gene 969), “inactive”.
